27 compounds from PubChem BioAssay (Tox21) can be followed below.

Experiment [1] can be described thus: qHTS assay to identify aromatase inhibitors - cell viability counter screen (AID 743084).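 Further: cells stimulated with testosterone during compound exposure; nearly all actives have a fitted effect of over 55% in size.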 Further: potency means the concentration at half of the fitted maximal effect.
The nature of experiment [2]: qHTS assay to identify small molecule that activate the aryl hydrocarbon receptor (AhR) signaling pathway - cell viability counter screen (AID 743086). Further: series mostly up to about 70 µM; nearly all actives have a fitted effect of over 45% in size. In short, it runs like this:
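HepG2-AhR-luc (HG2L7.5c1) cells, 4000/well, treated 24 h at 37 C with compound; viability measured as CellTiter-Fluor fluorescence after 30 min in the same wells as the luciferase read.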

Experiment [3] in a line: qHTS assay to identify small molecule antagonists of the peroxisome proliferator-activated receptor gamma (PPARg) signaling pathway - cell viability counter screen (AID 743194). Further: nearly all actives have a fitted effect of over 55% in size. In short, it runs like this: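 Cytotoxicity counter screen in PPARg-bla HEK293H cells, same wells as reporter assay. Compounds plus 50 nM rosiglitazone (final) for 17 h at 37 C, then viability read by CellTiter-Glo luminescence.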

The nature of experiment [4]: qHTS assay for small molecule agonists of the antioxidant response element (ARE) signaling pathway - cell viability counter screen (AID 743203; calls by dose curve; further: nearly all actives have a fitted effect of over 55% in size; further: potency means the concentration at half of the fitted maximal effect). In short, it runs like this:
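ARE-bla HepG2 cells were plated, rested 5 h at 37C/5% CO2, then exposed to compounds in DMSO for 16 h. Viability was read as CellTiter-Glo luminescence after 30 min at room temperature, in the same wells as the ARE screen.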
A general note: Quantitative high-throughput screening tests each substance at several concentrations.

Experiment [5] can be described thus: qHTS assay for small molecule activators of the heat shock response signaling pathway - cell viability counter screen (AID 743209). Further: nearly all actives have a fitted effect of over 50% in size. In short, it runs like this: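 HSE-bla HeLa cells plated overnight, then exposed to Tox21 compounds (23 nL in DMSO) for 5 h at 37 C. After the bla reporter read, CellTiter-Glo was added in the same wells and luminescence read after 30 min at room temperature.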

Experiment [6] is described as follows: qHTS assay for small molecule activators of the heat shock response signaling pathway (AID 743210; active means well fitted activation curve with a large enough effect in the signal ratio in the repeat runs, with a control signal flat, not every such curve was filed as active; the % refers to the signal ratio; further: potency means the concentration at half of the fitted maximal effect; on activation: series mostly up to about 63 µM). In short, it runs like this:
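HSE-bla HeLa cells (beta-lactamase reporter under heat shock response elements), plated overnight, then exposed to compounds 5 h at 37 C; LiveBLAzer B/G FRET substrate added, 2.5 h at room temperature, fluorescence intensity read.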

Experiment [7] addresses Aryl hydrocarbon receptor (Homo sapiens) (UniProt P35869). Put plainly: qHTS assay to identify small molecule that activate the aryl hydrocarbon receptor (AhR) signaling pathway (AID 743085).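 Further: HG2L7.5c1 human HepG2 liver cells with stably integrated DRE-driven firefly reporter; series mostly up to about 70 µM; nearly all actives have a fitted effect of over 15% in size.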 In short, it runs like this: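 HepG2 cells stably carrying a 20-DRE firefly luciferase reporter (HG2L7.5c1) treated with compound for 24 hr at 37C. Luciferase read by ONE-Glo luminescence, with CellTiter-Fluor viability read first.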

The target in experiment [8] is Peroxisome proliferator-activated receptor gamma (Homo sapiens) (UniProt P37231). Put plainly: qHTS assay to identify small molecule agonists of the peroxisome proliferator-activated receptor gamma (PPARg) signaling pathway (AID 743094; active means well fitted activation curve with a large enough effect in the signal ratio in the repeat runs, not every such curve was filed as active; the % refers to the signal ratio). In short, it runs like this:
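GeneBLAzer PPARg UAS-bla HEK293H cells were plated, rested 5 h, then exposed to compounds for 17 h at 37C. Beta-lactamase activity was read by LiveBLAzer B/G FRET substrate fluorescence after 1 h at room temperature.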

For experiment [9] the target is unchanged. In words: qHTS assay to identify small molecule antagonists of the peroxisome proliferator-activated receptor gamma (PPARg) signaling pathway (AID 743191; calls by dose curve; further: series mostly up to about 63 µM; nearly all actives have a fitted effect of over 30% in size). In short, it runs like this: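 GeneBLAzer PPARg UAS-bla HEK293H cells, 5 h post-plating, exposed to compounds 17 h at 37C. LiveBLAzer B/G FRET substrate added for 1 h at room temperature; beta-lactamase reporter read by fluorescence intensity.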

Experiment [10] is described as follows: qHTS assay for small molecule agonists of the antioxidant response element (ARE) signaling pathway (AID 743202; active means well fitted activation curve with a large enough effect in the signal ratio in the repeat runs, not every such curve was filed as active; the % refers to the signal ratio; further: potency means the concentration at half of the fitted maximal effect). In short, it runs like this: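 ARE-bla HepG2 cells (beta-lactamase reporter under the antioxidant response element), plated 5 hours, then exposed to compounds 16 hours at 37 C. LiveBLAzer B/G FRET substrate added for 2 hours at room temperature; fluorescence intensity read.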

Results filed as inconclusive are left out. Values without a mark were called inactive. Activity calls are given as the source filed them. Unless noted, the call rests on the fitted dose curve; in most records, active means well fitted curve in the direction sought with a large enough effect in the repeat runs; inconclusive means weak or mixed curves; inactive means no such curve, though single readings can be large; an effect the other way counts as inactive or inconclusive.

Aryl hydrocarbon receptor (Homo sapiens), sequence (P35869 whole entry, looked up): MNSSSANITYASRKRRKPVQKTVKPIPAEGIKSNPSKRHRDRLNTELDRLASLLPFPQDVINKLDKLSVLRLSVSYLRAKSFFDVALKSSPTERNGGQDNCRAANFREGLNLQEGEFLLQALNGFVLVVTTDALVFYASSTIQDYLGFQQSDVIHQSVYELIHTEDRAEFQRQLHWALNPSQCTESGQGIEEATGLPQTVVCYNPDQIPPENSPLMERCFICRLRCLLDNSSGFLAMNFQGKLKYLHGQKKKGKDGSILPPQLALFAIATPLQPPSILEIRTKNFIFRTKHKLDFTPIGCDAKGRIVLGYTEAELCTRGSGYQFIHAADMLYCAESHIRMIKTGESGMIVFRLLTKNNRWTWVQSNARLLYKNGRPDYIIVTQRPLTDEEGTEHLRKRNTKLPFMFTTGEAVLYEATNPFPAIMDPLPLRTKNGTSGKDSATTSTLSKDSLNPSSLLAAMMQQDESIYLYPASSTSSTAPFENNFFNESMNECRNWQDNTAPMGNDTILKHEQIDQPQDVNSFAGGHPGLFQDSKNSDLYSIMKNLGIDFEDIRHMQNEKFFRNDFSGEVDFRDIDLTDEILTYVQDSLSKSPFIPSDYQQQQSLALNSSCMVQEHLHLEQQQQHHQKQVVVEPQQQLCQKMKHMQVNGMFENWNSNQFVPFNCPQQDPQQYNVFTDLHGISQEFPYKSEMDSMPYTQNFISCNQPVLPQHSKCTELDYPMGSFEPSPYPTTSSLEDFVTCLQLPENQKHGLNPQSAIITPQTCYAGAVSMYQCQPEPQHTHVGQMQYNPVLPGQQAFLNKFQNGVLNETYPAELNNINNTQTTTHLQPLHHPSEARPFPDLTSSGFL
Peroxisome proliferator-activated receptor gamma (Homo sapiens), sequence (P37231 whole entry, looked up): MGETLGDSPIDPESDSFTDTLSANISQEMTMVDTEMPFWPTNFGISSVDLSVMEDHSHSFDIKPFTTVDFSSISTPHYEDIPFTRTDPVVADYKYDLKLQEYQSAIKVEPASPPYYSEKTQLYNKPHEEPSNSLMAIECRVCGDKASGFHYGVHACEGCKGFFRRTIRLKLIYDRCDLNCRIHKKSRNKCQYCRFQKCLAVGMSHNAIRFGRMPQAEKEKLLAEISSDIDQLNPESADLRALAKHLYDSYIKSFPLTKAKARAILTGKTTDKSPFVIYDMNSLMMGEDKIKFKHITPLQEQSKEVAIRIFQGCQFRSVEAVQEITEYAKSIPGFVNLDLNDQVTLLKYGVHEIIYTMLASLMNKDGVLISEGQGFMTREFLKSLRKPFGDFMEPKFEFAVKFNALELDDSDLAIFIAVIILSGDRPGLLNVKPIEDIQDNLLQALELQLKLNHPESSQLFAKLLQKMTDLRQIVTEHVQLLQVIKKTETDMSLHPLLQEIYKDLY

Take `Cc1c(N)cccc1N`: the Potency entry in experiment [1], in experiment [3], in experiment [4] and in experiment [6] was “inactive” each time. The call in experiment [2] and in [5] was inactive.
For `CCCCNC(=S)NCCCC`, the Potency result in experiment [1], in experiment [7], in experiment [8], in experiment [9], in experiment [3] and in experiment [4] was “inactive” in each case. In addition, the Potency in experiment [6] was 23.6 µM (active).
As to `CN1CCN(C2=Nc3cc(F)ccc3Cc3ccccc32)CC1`, the Potency entry in experiment [1], in [7], in experiment [8], in experiment [4] and in experiment [6] was “inactive” each time. In experiment [5], the result was inactive.
In the case of `Cc1nc(-c2ccccn2)ncc1C(=O)Nn1cc(C)c2cc(F)ccc21`, the Potency entry in [1], in experiment [3], in experiment [4] and in [6] was “inactive” throughout. For the same compound, the call in experiment [2] and in [5] was inactive.
For the compound `OCC(CBr)(CBr)CBr`, the Potency result in [1], in experiment [8] and in experiment [6] was “inactive” throughout. For the same compound, the result in [2] and in [5] was inactive.
Consider `Cc1ccc(C)c(N)c1`, for which the Potency entry in experiment [1], in experiment [8], in [3] and in experiment [4] was “inactive” in each case. Also, the result in experiment [2] and in experiment [5] was inactive.
On to `CCCOCCC`, for which the Potency result in experiment [1], in experiment [8], in [3], in [10], in experiment [4] and in experiment [6] was “inactive” throughout. For the same compound, the compound was classed as inactive in experiment [2] and in [5].
Consider `O=[N+]([O-])c1nccn1CO[C@@H](CO)[C@H](O)CO`, for which the Potency result in [1], in [7], in experiment [8], in experiment [9], in experiment [3] and in experiment [10] was “inactive” in each case. Besides, the Potency entry in experiment [6] was “inactive”. Moreover, the result in [5] was inactive.
In the case of `O=C(O[C@@H](C(=O)O)[C@@H](OC(=O)c1ccccc1)C(=O)O)c1ccccc1`, the Potency result in experiment [1], in [8], in [3], in experiment [10], in experiment [4] and in experiment [6] was “inactive” in each case. Also, the compound was called inactive in [2] and in experiment [5].
As to `FC(F)(F)c1ccccc1`, the Potency result in experiment [1], in [9], in [3], in experiment [4] and in [6] was “inactive” in each case. Moreover, in experiment [2], the result was inactive.
On to `CN(C)C(=O)NC1(c2ccccc2)CCN(CCC[C@]2(c3ccc(Cl)c(Cl)c3)CCCN(C(=O)c3ccccc3)C2)CC1`, for which the Potency in experiment [1] is 6.51 µM (active). Besides, the Potency entry in [7] and in experiment [6] was “inactive” throughout. For the same compound, in [5], the compound was classed as inactive.
`CCOC(=O)COc1ccc2c(c1)CC(NCC(O)c1cccc(Cl)c1)CC2` (stereo unspecified): the Potency in experiment [1] is 21.9 µM (active); in experiment [4], 48.9 µM (active). Further, the Potency result in [7], in experiment [8] and in [9] was “inactive” each time. In experiment [5], the compound was classed as inactive.
Regarding `NC(=O)Cc1cccc(C(=O)c2ccccc2)c1N`, the Potency result in experiment [1], in experiment [8], in experiment [3], in [10], in [4] and in experiment [6] was “inactive” each time. The result in [2] and in [5] was inactive.
In the case of `CCOc1ccccc1N`, the Potency entry in [1], in experiment [8], in experiment [9], in experiment [3], in [10] and in experiment [4] was “inactive” throughout. In addition, the Potency result in experiment [6] was “inactive”. The compound was classed as inactive in [2] and in experiment [5].
As for `CC(C)C[C@H](NC(=O)OCC1c2ccccc2-c2ccccc21)C(=O)O`, the Potency result in experiment [1], in [3], in [10], in [4] and in experiment [6] was “inactive” each time. Further, the outcome in [2] and in experiment [5] was inactive.
Consider `COC(=O)c1ccc2cc(C(=O)OC)ccc2c1`, for which the Potency entry in experiment [1], in experiment [8], in experiment [9], in experiment [3], in experiment [10] and in [4] was “inactive” each time. Also, in experiment [2], the compound was classed as inactive.
Take `CCCCNc1ccc(C(=O)OCCN(CC)CC)cc1`: the Potency entry in experiment [1], in [8], in [9], in [4] and in [6] was “inactive” in each case. For the same compound, the compound was called inactive in [2] and in experiment [5].
`C1CCOC1`: the Potency result in experiment [1], in experiment [7], in [10], in experiment [4] and in [6] was “inactive” in each case. In addition, the compound was classed as inactive in [2].
Turning to `Cn1cnc2c(F)c(Nc3ccc(Br)cc3Cl)c(C(=O)NOCCO)cc21`, the Potency entry in experiment [1], in experiment [8], in experiment [9], in [3], in [4] and in experiment [6] was “inactive” each time. The compound was called inactive in experiment [2] and in experiment [5].
As to `NNS(=O)(=O)c1ccc(Oc2ccc(S(=O)(=O)NN)cc2)cc1`, the Potency result in [1], in experiment [8], in experiment [9], in experiment [3], in [10] and in experiment [4] was “inactive” throughout. In experiment [6], the Potency result was “inactive”. For the same compound, the call in experiment [2] was inactive.
Regarding `CN1CCN(c2c(F)cc3c(=O)c(C(=O)O)cn4c3c2SCC4)CC1`, the Potency entry in [1], in [8], in experiment [3], in experiment [10], in [4] and in experiment [6] was “inactive” in each case. The compound was classed as inactive in experiment [2].
In the case of `CC1CN(c2ccccc2)NC1=O` (stereo unspecified), the Potency entry in [1], in experiment [9], in [4] and in [6] was “inactive” each time. Also, the compound was classed as inactive in experiment [2] and in [5].
Regarding `CCCC1CCC(=O)O1` (stereo unspecified), the Potency entry in experiment [7], in experiment [8], in [9], in [3], in [10] and in experiment [4] was “inactive” in each case. For the same compound, the Potency result in experiment [6] is “inactive”. Moreover, the result in experiment [2] and in experiment [5] was inactive.
Turning to `CCC(=O)c1ccc2c(c1)N(CCCN(C)C)c1ccccc1S2`, the Potency entry in experiment [7], in experiment [3] and in experiment [6] was “inactive” each time.
In the case of `CCOc1ccc(NS(=O)(=O)c2ccc(N)cc2)nn1`, in experiment [2], the call was inactive. The Potency entry in experiment [10], in experiment [4] and in experiment [6] was “inactive” each time.
Take `O=C(CCCl)NCc1ccccc1`: the Potency entry in experiment [3], in experiment [10], in experiment [4] and in [6] was “inactive” in each case. For the same compound, in experiment [5], the compound was classed as inactive.
Turning to `CC(=O)O[C@H]1CC[C@@]2(C)C(=CC[C@@H]3[C@@H]2CC[C@]2(C)C(C(C)=O)=CC[C@@H]32)C1`, the Potency entry in [9], in experiment [3], in [4] and in experiment [6] was “inactive” in each case. The Potency in experiment [10] was 23.7 µM (active). Also, the call in experiment [5] was inactive.
